The nature of experiment [1]: Viability qHTS for spleen associated tyrosine kinase inhibitor (SYKi) drug resistant MV4-11 cells (AID 1963824). Further: nearly all actives have a fitted effect of over 35% in size. The method in brief: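 SYK inhibitor-resistant MV4-11 AML cells, 500 per well, added to predispensed compounds and incubated 72 hr at 37 C, 5% CO2. Viability measured by CellTiter-Glo luminescence after 10 min at room temperature.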
The nature of experiment [2]: Cellular viability qHTS for adrenocortical cancer (ACC) cell line SW-13 (AID 1963989). Further: nearly all actives have a fitted effect of over 65% in size.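 On activity (max response): cells grown in serum-free medium with ITS supplement; on the % scale 0 is the no-effect control and ±100 the full control effect.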 As to conditions: SW-13 ACC cells viability, CellTiter-Glo, 48 h; activity (max response): hits give low values. An outline of the steps: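 48 h treatment, SW-13 in ITS/DMEM serum-free; doses up to 46 uM; readout CellTiter-Glo luminescence; curve fit four-parameter logistic.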
(qHTS replaces the single test concentration by a dilution series.)

Experiment [3] is described as follows: Cellular viability qHTS for adrenocortical cancer (ACC) cell line NCI-H295R (AID 1963990). Further: nearly all actives have a fitted effect of over 60% in size. An outline of the steps:
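Compound titrations (up to 46 uM final) are applied to NCI-H295R cultures for 48 h at 37C. Viable cell number is estimated by CellTiter-Glo signal, normalised to DMSO and doxorubicin controls.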

We go through nine molecules from PubChem BioAssay (NCATS).

Several values for one entry are separate records, joined by “and”; a condition that tells them apart may be missing. Identical values can stand only once. Records with an inconclusive call do not appear. Unmarked numbers belong to inactive results. Activity calls are given as the source filed them. The call rests on the fitted dose curve; in most records, active means well fitted curve in the direction sought with a large enough effect; inconclusive means small, poorly fitted or top-dose-only effect, or another doubt; inactive means no such curve, though single readings can be large; an effect the other way counts as inactive or inconclusive.
Potency means the concentration at half of the fitted maximal effect.

Regarding `COc1cc([C@H]2Oc3cc([C@H]4Oc5cc(O)cc(O)c5C(=O)[C@@H]4O)ccc3O[C@@H]2CO)ccc1O`, the Potency in experiment [1] was 18.6 µM (active). In addition, the activity (max response) in experiment [2] is 11.7% and -16.7%. Moreover, the Potency result in experiment [3] was “inactive”.

As to `CC(C)(C)c1ccc(C(=O)CCCN2CCC(OC(c3ccccc3)c3ccccc3)CC2)cc1`, the Potency in experiment [1] is 11.9 µM (active); in experiment [2], 13 µM (active); in experiment [3], 5.8 µM (active).

As for `CN[C@@H]1[C@H](O[C@H]2[C@H](O[C@@H]3[C@@H](O)[C@H](O)[C@@H](N=C(N)N)[C@H](O)[C@H]3N=C(N)N)O[C@@H](C)[C@]2(O)C=O)O[C@@H](CO)[C@H](O)[C@H]1O`, the Potency entry in experiment [1] and in experiment [3] was “inactive” throughout. The activity (max response) in experiment [2] was 6.19%.

For the molecule `Cn1ncc(Cl)c1-c1cc(C(=O)NC(CN)Cc2ccc(F)c(F)c2)oc1Cl` (configuration not stated), the Potency is 4.68 µM (active) in experiment [1], 28.2 µM (active) in experiment [2] and 3.16 µM (active) in experiment [3].

As for `Cc1ccc(-c2nn(C(C)(C)CNC(=O)c3ccncc3)c3ncnc(N)c23)cc1`, the values for the Potency in experiment [1], in experiment [2] and in experiment [3] were 6.61 µM (active), 8.91 µM (active) and 8.91 µM (active), respectively.

As to `C[C@@H](O)[C@H](N)C(=O)O`, the Potency entry in experiment [1] and in experiment [3] was “inactive” each time. In addition, the activity (max response) in experiment [2] is 12.2%.

Take `Cc1cc(-n2c(=O)ccc3cnc4[nH]ccc4c32)ccc1F`: the Potency in experiment [1] was 18.6 µM (active). The activity (max response) in experiment [2] was -19.3%. For the same molecule, the Potency entry in experiment [3] was “inactive”.

Regarding `Cn1cc(-c2ccc(S(=O)(=O)n3ccc(/C=C/C(=O)Nc4ccccc4N)c3)cc2)cn1`, the Potency in experiment [1] is 580 nM (active) and 742 nM (active); in experiment [2], 0.794 µM (active); in experiment [3], 0.891 µM (active).

As for `C=C1C(=O)O[C@H]2C[C@H](C)C(/C=C/C(C)=O)=CC[C@H]12`, the Potency in experiment [1] is 0.934 µM (active); in experiment [2], 15.8 µM (active); in experiment [3], 7.94 µM (active).
